Only some compounds are listed: those with a hit (about 3.1% of all), similar ones and a draw of the others.
HSF1 inhib – HSF1 inhibition; 300,000 tested, 0.77% active; AID 2098; activity change, negative = inhibition, % at 7.5 µM (by protocol); NIH3T3-HGL HSE-luciferase, MG132-induced, luminescence 8 h; hits give low values;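 active = more than half of replicate wells show activity change below -50%, luminescence cut by over half; inconclusive = some wells, but at most half, below -50%; inactive = no replicate well below -50%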;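 also: luciferase reports HSF-1 transcriptional activity via heat shock element; 0% = median of DMSO wells and -100% = zero luminescence signal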
HSF-1 act – increases HSF-1 driven luciferase reporter signal; NIH3T3-HGL HSF-1 luciferase reporter, MG132, 8 h; 100% = twice DMSO control signal; activation, % at 9 µM; 300,000 tested, 1.7% active; AID 504408;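 active = mean replicate activation of at least 50% with a set share of replicates each reaching 50%; inconclusive = only one of those two conditions met; inactive = mean below 50% and too few replicates reaching it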;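 also: 0% = median of the neutral control wells and 100% = twice that signal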
ARNT TACC3 PPI – ARNT/TACC3 interaction disruption; 390,000 tested, 0.66% active; AlphaScreen His-ARNT PAS-B/GST-TACC3 binding, luminescence; TACC3 fragment carries E629A point mutation; AID 623870; inhibition, % at 9.99 µM;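 active = mean inhibition of replicates at least 50% and at least half of replicates each reaching 50%; inconclusive = half or more replicates reach 50% but mean below 50%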;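 also: 0% = complete ARNT plus TACC3 wells and 100% = ARNT alone without TACC3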
HSP90 inh – blocks HSP90-mediated luciferase refolding in reticulocyte lysate; Rabbit reticulocyte lysate, luciferase refolding luminescence, 3 h; inhibition, % at 5.6 µM; 290,000 tested, 0.91% active;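 active = inhibition above the screen-wide mean plus 3 SD, computed separately per campaign, cut at about 16% in these data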;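 also: 0% = DMSO wells and 100% = 60 µM geldanamycin wells; inhibitors lower the luminescence because luciferase stays unfolded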
HIF activator – HIF pathway transcriptional activation. 300,000 tested, 0.32% active. U2OS HRE-luciferase reporter, luminescence; normalized: DMSO 0%, desferrioxamine 100%. activation, % at 7.5 µM (by protocol). AID 1910;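 active = mean activation of at least 10% of the iron chelator positive control signal, with at least half of replicates also reaching 10%; inconclusive = mean and replicate majority disagree about reaching 10%; inactive = mean and most replicates under 10%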
Active calls of the source: *; ? = inconclusive; . = no result shown; ! = not active in a repeat.

SMILES	HSF1 inhib	HSF-1 act	ARNT TACC3 PPI	HSP90 inh	HIF activator
O=C(C[C@@H]1CC[C@H]2[C@@H](COC[C@H](O)CN2C(=O)Cc2ccccc2)O1)NC1CCCC1	.	.	0	.	.
CO[C@H]1CN(C)C(=O)c2cc(NS(=O)(=O)c3ccc(Cl)cc3)ccc2OC[C@H](C)NC[C@H]1C	.	.	-2	.	.
S=C(Nc1ccc2nc(-c3ccccn3)c(-c3ccccn3)nc2c1)N1CCCCCC1	-6	2	8	0	0
Cc1cc(C)n(CC(=O)N/N=C/c2cc(Br)cc([N+](=O)[O-])c2O)n1	-15	-21	3	2	0
CCc1ccc(OCC(=O)O/N=C(\N)c2ccccn2)cc1	30	64*	.	6	2
CC(=O)NC1C(=O)N=C(SCC(=O)NC(C)c2ccccc2)NC1=O (stereo not given)	-6	7	-28	1	.
CC(C)NC(=O)COc1coc(CN2CCN(c3ccccc3)CC2)cc1=O	-53*	-63	-3	2	-1
Brc1ccc(-n2cnc(-c3ccccc3)c2)cc1	46	78*	1	4	2
Cc1ccc2oc(-c3ccccc3)nc2c1	36	69*	-7	-5	2
CNC[C@@H]1OCCCC[C@@H](C)Oc2ccc(NS(=O)(=O)c3ccc(OC)cc3)cc2C(=O)N([C@H](C)CO)C[C@H]1C	.	.	1	.	.
O=Cc1cccc(OC(=O)c2ccc(Cl)cc2Cl)c1	27	64*	.	-1	2
Cc1ccsc1/C=N/NC(=O)C(N)=O	.	.	-7	-3	1
CC(C)(C)c1nc(SCC(=O)Nc2ccc(N3CCOCC3)cc2)c2ccccc2n1	27	58*	-6	0	4
Cc1cc(C)n(-c2ccc(NC(=O)C3CCCCN3C(=O)c3ccc(C)s3)cc2)n1 (stereo not given)	5	7	-1	-3	0
O=C(Cn1nnc2ccccc21)NNC(=S)NC1CCCCC1	-65*	-73	.	-3	0
Cc1ncc(CO)c(/C=N/NC(=S)Nc2cccc(Cl)c2)c1O	21	19	.	-1	1
O=C(C1=C[C@H](c2ccc(Br)cc2)C[C@H](OCCCCO)O1)N1CCN(Cc2ccc3c(c2)OCO3)CC1	-54*	-62	18	1	1
C[C@@H]1CCCCO[C@H](CN(C)C(=O)C2CCCCC2)[C@@H](C)CN([C@@H](C)CO)C(=O)c2cc(NC(=O)Nc3ccc(F)cc3)ccc2O1	.	.	-4	.	.
N#Cc1ccc(Cl)cc1NC(=O)COC(=O)c1ccc(S(=O)(=O)N2CCCC2)cc1	11	55*	-3	2	1
CCN(CC)Cc1c(NC(=O)c2ccccc2)sc(C)c1C	15	21	3	-2	1
Cc1nc2sc3c(NCc4ccco4)ncnc3c2c2c1COC(C)(C)C2	-89*	-92	-5	2	1
O=C(NC(=S)N1CCN(Cc2ccccc2)CC1)c1cccnc1	-10	-1	-2	4	0
CC(=O)Nc1ccccc1OC(C)C(=O)N1CC(C)CC(C)C1 (stereo not given)	56	114*	-3	-1	1
COc1ccc(CNS(=O)(=O)c2cc(CN3C(=O)c4cccnc4C3=O)ccc2OC)cc1	17	61*	18	-1	0
C[C@@H]1CN([C@H](C)CO)C(=O)c2cc(C#CCN(C)C)cnc2O[C@@H]1CN(C)C(=O)CCN1CCCCC1	.	.	-8	.	.
SMILES	HSF1 inhib	HSF-1 act	ARNT TACC3 PPI	HSP90 inh	HIF activator
COc1ccc(-n2ncc3c(N(C)C4CCCCC4)ncnc32)cc1	-85*	-87	-3	79*	-2
O=C(COc1ccc(F)cc1)c1ccc2c(c1)CCCC2	47	78*	2	-1	2
COc1ccccc1-c1ccc2c(c1)O[C@H](CN(C)S(=O)(=O)c1ccc(F)cc1)[C@@H](C)CN([C@@H](C)CO)S2(=O)=O	.	.	-1	.	.
CCCn1c(NCc2cccc(OC)c2OC)nc2ccccc21	8	-2	-3	3	0
COc1ccc2nc(NC(=O)Nc3ccccc3)sc2c1	7	31	-4	13	1
O=C(c1nnsc1S(=O)(=O)c1ccc(Cl)cc1)N1CCOCC1	-80*	-81	-2	2	-2
Cc1cccc(C(=O)NC(=S)NNC(=O)c2ccccc2Cl)c1	-86*	-89	17	0	0
CC(OC(=O)c1nsc(Cl)c1Cl)C(=O)NCc1ccc2c(c1)OCO2 (stereo not given)	-85*	-88	-19	-1	0
O=C(CSc1nc2ccccc2o1)Nc1nc(-c2ccccc2)cs1	-56*	-60	-2	6	1
Cc1cccc(-c2cc(C(=O)Nc3cccnc3)c3ccccc3n2)c1	2	-6	4	-1	0
CCn1c(C(=O)OC)cc2c1ccn2-c1ccc(F)cc1	40	52*	.	-3	3
O=C(Oc1ccccc1Cl)c1ccc(-n2cncn2)nc1	-89*	-92	2	0	-3
CNC[C@@H]1Oc2cc(C#Cc3ccccn3)ccc2S(=O)(=O)N([C@H](C)CO)C[C@H]1C	.	.	46*	.	.
Cc1ccc(S(=O)(=O)Nc2ccc3c(c2)C(=O)N([C@H](C)CO)C[C@H](C)[C@@H](CN(C)Cc2ccncc2)O3)cc1	.	.	-8	.	.
COc1ccc(C(=O)Nc2cc(C(=O)c3ccccc3)c(C)oc2=O)cc1	34	38	0	0	1
COc1ccc(-c2cc(C(=O)NCC3CCCO3)on2)cc1OC (stereo not given)	-3	24	-1	-4	0
Cc1ccnc(SCC(=O)c2ccc(Br)cc2)c1C#N	53	90*	12	0	2
Cc1cccc(C(=O)NC(=S)NNC(=O)Cc2ccccc2)c1	5	10	-1	5	0
Fc1cccc(F)c1/C=C/c1ccc2ccccc2n1	-18	-10	-2	1	-1
Cc1cc2[nH]c(=O)c3ccccc3n2n1	29	54*	4	-1	-1
C[C@H]1CN([C@@H](C)CO)C(=O)c2cc(-c3ccncc3)cnc2O[C@H]1CN(C)Cc1ccc(F)cc1	.	.	44*	.	.
CCN(CC)C(=N)/C(C#N)=N/Nc1ccc(C)cc1	30	57*	-5	5	3
Cc1cc(C)cc(Nc2ccc(C(=O)O)cc2[N+](=O)[O-])c1	-2	5	22	-2	0

Screens: PubChem BioAssay, several laboratories
